Screens from PubChem BioAssay.
Only a selection was taken, and hits are over-represented in it overall.
TDP-43 tox inh – rescues yeast from TDP-43 toxicity; yeast TDP-43 toxicity rescue, BacTiter-Glo growth, 24 h; Potency, µM (series often up to 46.1 µM), usual class: activators; 45,000 compounds, 0.45% hits; active means well fitted activation curve with a large enough effect; further: 0% is about no effect; nearly all actives have a fitted effect of over 55% in size
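TDP-43-expressing yeast, pregrown in raffinose, seeded at OD600 0.02 in galactose medium with compound for 24 hr at 30 deg C. Growth read by BacTiter-Glo luminescence, so rescue of toxicity appears as activation.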
Starred values were filed as active, the others as inactive; i = inactive. Potency means the concentration at half of the fitted maximal effect.

SMILES	TDP-43 tox inh
COc1ccccc1N1CCN(C(=O)c2ccc3[nH]c4c(c3c2)CCCC4)CC1	17.8µM*
COc1cc(C(=O)NNC(=O)c2ccc3c(c2)OCCO3)cc(OC)c1OC	i
Cc1ccc(CNC(=O)C2CCN(C(=O)c3cnn(-c4ccccc4)c3-n3cccc3)CC2)cc1	i
COC(=O)CSc1nc(C)cc(C)c1C#N	i
CCC(CC)C(=O)N(C)c1c(C)nc2c(OCc3ccccc3C)cccn12	i
COCCNC(=O)C1(C)CCCN(C(=O)c2c(-c3ccccc3)noc2C)C1 (configuration not stated)	i
O=C(Cc1ccccc1Cl)Nc1cccnc1	i
Cc1cc(C)cc(NC(=S)NCC2CCN(C(C)c3ccccc3)C2)c1 (configuration not stated)	i
O=C(CCl)Nc1cccc(-c2cnc3ccccc3n2)c1	12.6µM*
CC(=O)CSc1ncnc2scc(-c3ccc(F)cc3)c12	i
CCOc1ccc(NCc2cccn2-c2nnc(N3CCC(C(=O)NCCc4ccc(OC)c(OC)c4)CC3)s2)cc1	i
Cc1cc(C)c2c(CC(=O)N(Cc3ccc(Cl)cc3)Cc3ccco3)coc2c1	i
O=C(CCCCCn1c(=O)c2sccc2n(CC(=O)Nc2cc(C(F)(F)F)ccc2Cl)c1=O)NCc1ccccc1Cl	i
O=C(O)C(Cc1ccccc1)N=C(NS(=O)(=O)c1ccccc1)c1ccccc1 (configuration not stated)	i
O=C(Nc1cccc(OC(F)(F)F)c1)C1Cc2c(-c3ccco3)ccnc2O1 (configuration not stated)	i
Cc1ccccc1C(=O)N1CCC(C(=O)NC2CCCC2)CC1	i
O=C(c1cccs1)N1CCCC(c2nc3c(nnn3Cc3ccccc3Cl)c(=O)[nH]2)C1 (configuration not stated)	i
O=C(Cc1ccccc1)Nc1ccc(F)cc1	i
COc1ccccc1N1CCN(C(=O)c2ccc(NS(=O)(=O)c3ccc(C)cc3)cc2)CC1	i
O=C(N/N=C/c1ccc(OC(F)F)cc1)C1=COCCO1	i
O=C(Nc1cc2c(cc1[N+](=O)[O-])OCCO2)c1cccnc1	i
COc1ccc(Br)cc1C(=O)Nc1ccc(C(=O)O)cc1	4.47µM*
COc1cc(OC)cc(C(=O)N2CCC(N3CCN(c4ccccc4OC)CC3)CC2)c1	i
Cn1nnnc1SCC(=O)Nc1cc(C(F)(F)F)ccc1N1CCOCC1	i
O=C(/C=C/c1cccc([N+](=O)[O-])c1)NCCSCc1cccc(Cl)c1	12.6µM*
SMILES	TDP-43 tox inh
CCCCCSc1nnc2c(n1)OC(CC)Nc1ccc(Br)cc1-2 (configuration not stated)	i
Cc1ccc2ccccc2c1C(O)c1ncc(-c2ccc(F)cc2)[nH]1 (configuration not stated)	i
Cc1ccc2c(c1)C(O)(CC(=O)/C=C/C=C/c1ccccc1)C(=O)N2 (configuration not stated)	i
COc1cc(CNC(=O)c2cc(-c3cc(OC)ccc3Cl)n[nH]2)cc(OC)c1	i
C=CCN=c1scc(-c2ccc(F)cc2)n1/N=C/c1ccccn1	11.2µM*
O=C(Nc1nccs1)c1cc2c(s1)CCCCC2	7.08µM*
COc1ccc(Cl)cc1NC(=S)NCCSc1ccc(C)cc1	12.6µM*
O=C(CNCc1ccccn1)Nc1cc(C(F)(F)F)ccc1N1CCOCC1	i
COc1cccc(C(C)(O)c2nc(-c3ccc(OC)nc3)cs2)c1 (configuration not stated)	17.8µM*
Cc1ccccc1NC(=O)Cc1nnc(SCC(=O)NC2CCCCC2)n1C	i
Cc1c(CCNC(=O)c2c(F)cccc2F)sc2nc(-c3ccc(F)cc3)nn12	i
NC(=O)c1ccc2c(c1)OCCO2	i
CC1(C(=O)NS(=O)(=O)C2CC2)CCCN(C(=O)c2cccnc2Oc2ccccc2)C1 (configuration not stated)	i
CCOC(=O)c1ccccc1NC(=O)NC(C)c1c(-n2cccc2)sc(C)c1C (configuration not stated)	i
Cc1nc(N2CCCCC2)c2c(C)c(C(=O)Nc3ccccc3C(F)(F)F)sc2n1	17.8µM*
O=C(O)CCC(=O)N1CCN(c2nc(-c3ccccc3Cl)c3cc(Br)ccc3n2)CC1	i
CN=c1scc(-c2ccccc2F)n1/N=C/c1ccc[nH]1	i
c1ccc(-c2nc(N3CCOCC3)sc2-c2ccccc2)cc1	25.1µM*
CC(=O)NC1C(Oc2ccc3c(C)cc(=O)oc3c2)OC(COC(C)=O)C(OC(C)=O)C1OC(C)=O (configuration not stated)	i
Cc1c(Cl)cccc1NC(=O)CNC(=O)c1ccccc1F	i
CC1(C(=O)O)CCN1C(=O)c1cccc(C(F)(F)F)c1 (configuration not stated)	i
NC(=O)N/N=C/c1coc2ccc3ccccc3c2c1=O	i
O=Cc1cn(CC(=O)N2CCCCC2)c2ccccc12	i
CC(C)OC(=O)c1c(NC(=O)c2cccc(C(F)(F)F)c2)sc2c1CCCC2	i
COc1cc(-c2cc3nc(NCc4ccco4)ccn3n2)cc(OC)c1OC	i
SMILES	TDP-43 tox inh
COC(=O)Cc1ccc(OC2(C)CCN(Cc3ccc(-c4ccccn4)cc3)C2)cc1 (configuration not stated)	i
O=C(Cc1cccc(F)c1)Nc1ccc2c(c1)CCC2	i
c1ccc(-c2nc(-c3ccco3)n3ccccc23)cc1	12.6µM*
O=C(O)C(NS(=O)(=O)c1ccc(F)cc1)c1ccccc1 (configuration not stated)	i
C=CCNC(=O)/C(=C/c1cccc([N+](=O)[O-])c1)NC(=O)c1ccccc1	i
N#C/C(=C\c1cccc(Br)c1)C(=O)N1CCCCC1	12.6µM*
COc1ccc(NC(=O)Cc2ccsc2)c(OC)c1	i
COc1cccc(CN2CC(C(=O)NCCCn3cccn3)CCC2=O)c1 (configuration not stated)	i
CC(=O)c1cccc(-c2ccnc3c2CC(C(=O)Nc2cccc(OC(F)(F)F)c2)O3)c1 (configuration not stated)	22.4µM*
COc1ccc(Cl)cc1NC(=S)NN1CCOCC1	i
COc1ccc(Cl)cc1NC(=O)c1cc2c(=O)n3ccccc3nc2s1	i
CCc1nc2ccc(C(=O)Nc3ccc(NC(C)=O)cc3)cn2c1N(C)CCCc1ccccc1	i
O=C(/C=C/c1ccccc1)NCCSCc1ccccc1	i
COc1ccc(Cl)cc1NC(=S)Nc1ccc(Cl)cn1	i
COc1ccc(C(=O)NC(=S)NNC(=O)c2c(-c3ccccc3)noc2C)cc1OC	12.6µM*
COc1ccc(Br)cc1C(=O)Nc1ccc(N2CCCC2)cc1	i
Cc1ccc(C)c(C2C(=O)c3ccccc3C2=O)c1	i
Cc1cc(C(=O)N2CCC2(C)C(=O)NCCC#N)nn1C (configuration not stated)	i
Cc1ccc(F)c(S(=O)(=O)NC(=O)C2(C)CCN2C(=O)c2cccc3ccccc23)c1 (configuration not stated)	i
COc1cc(C(=O)N2CCCCC2c2cc(C(=O)Nc3ccccc3Cl)no2)cc(OC)c1C (configuration not stated)	i
O=C(/C=C/c1ccncc1)c1ccc2c(c1)OCCO2	i
O=C(NNC(=S)NC(=O)c1cccc([N+](=O)[O-])c1)c1ccc(Br)cc1	i
Cc1ccc(C(=O)c2cc([N+](=O)[O-])ccc2N2CCOCC2)cc1C	22.4µM*
CCc1nn(CC(=O)NCc2cccc(OC)c2OC)c(=O)c2cc3occc3n12	i
